# HT1080 IDH1KD tx = HT-1080 IDH1 knockdown cell toxicity (counter line) | HT-1080 IDH1 knockdown viability, ATP luminescence, 48 h | Potency, µM (titrated, usually from 46.1 µM), for the others: at the highest dose activity, negative = toxicity, actives largely listed as cytotoxic | 360,000 tested, 2% active | AID 686971;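 note: potency is the fitted concentration of half-maximal effect; 0% = DMSO wells and -100% = cell-free medium wells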
#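 % activity derives from luminescence (CellTiter-Glo), normalised to DMSO and no-cell wells. HT-1080-IDH1KD cells, 750/well, had 48 h compound exposure at 37 °C.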
# DT40 TDP1 CPT = DT40-hTDP1 cell growth loss with CPT. chicken DT40 Tdp1-/-;hTDP1 cells + 20 nM CPT, ATP luminescence, 48 h. Potency, µM (doses to about 46.2 µM), without a hit: at the top dose activity change, negative = growth inhibition, hits mostly inhibitors. 420,000 tested, 12% active; note: potency is the fitted concentration of half-maximal effect; nearly all actives have a fitted effect of over 55% in size
#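 Chicken DT40 Tdp1-/- cells stably complemented with human TDP1 were seeded at 400 cells/well in medium containing 20 nM camptothecin, exposed to pin-transferred compounds, and grown at 37 °C for at least 48 hr. Viability was read as ATP luminescence.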
# IL-1B inflam inh = blocks inflammasome-driven IL-1 beta release; activity change, % at 57.5 µM; 360,000 tested, 4.7% active; THP-1 LPS/ATP IL-1B secretion, AlphaLISA, 16 h; stronger effect = lower value; in the data active = activity change below about -50%; inconclusive = mostly about -30% to -49%
#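 THP-1 cells pretreated 1 hr with compounds (up to 57.5 uM final), then stimulated with LPS (250 ng/mL final) plus ATP (1.25 mM final); secreted IL-1B measured by AlphaLISA after 16 hr, decreased signal indicating inhibition.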
# HT1080NT lethal = kills 2HG-producing HT-1080-NT fibrosarcoma cells. 360,000 tested, 1.6% active. HT-1080-NT fibrosarcoma viability, CellTiter-Glo ATP luminescence, 48 h. Potency, µM (doses to about 46.1 µM), for the others: top-dose activity, negative = less viability, usual class: cytotoxic. AID 686970;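 note: NT is the 2HG producing partner of a matched IDH1 knockdown line; potency is the fitted concentration of half-maximal effect; 0% = DMSO-treated cells and -100% = media-only wells without cells; nearly all actives have a fitted effect of over 55% in size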
#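 Viability by CellTiter-Glo luminescence after 48 h compound exposure at 37C of HT-1080-NT cells (750/well, RPMI, 5% FBS). % activity scaled between DMSO wells and medium-only wells, then curve-fitted and categorized by curve class.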
# 12-LOX inh = inhibitors of human 12S-lipoxygenase ALOX12; P18054; purified 12hLO, xylenol orange hydroperoxide absorbance; Potency, µM (series often up to 108 µM), for the others: at the top dose activity change, negative = inhibition, hits mostly inhibitors; 580,000 tested, 1.1% active; AID 1671190; note: potency is the fitted concentration of half-maximal effect
# Target sequence (P18054 whole entry, looked up): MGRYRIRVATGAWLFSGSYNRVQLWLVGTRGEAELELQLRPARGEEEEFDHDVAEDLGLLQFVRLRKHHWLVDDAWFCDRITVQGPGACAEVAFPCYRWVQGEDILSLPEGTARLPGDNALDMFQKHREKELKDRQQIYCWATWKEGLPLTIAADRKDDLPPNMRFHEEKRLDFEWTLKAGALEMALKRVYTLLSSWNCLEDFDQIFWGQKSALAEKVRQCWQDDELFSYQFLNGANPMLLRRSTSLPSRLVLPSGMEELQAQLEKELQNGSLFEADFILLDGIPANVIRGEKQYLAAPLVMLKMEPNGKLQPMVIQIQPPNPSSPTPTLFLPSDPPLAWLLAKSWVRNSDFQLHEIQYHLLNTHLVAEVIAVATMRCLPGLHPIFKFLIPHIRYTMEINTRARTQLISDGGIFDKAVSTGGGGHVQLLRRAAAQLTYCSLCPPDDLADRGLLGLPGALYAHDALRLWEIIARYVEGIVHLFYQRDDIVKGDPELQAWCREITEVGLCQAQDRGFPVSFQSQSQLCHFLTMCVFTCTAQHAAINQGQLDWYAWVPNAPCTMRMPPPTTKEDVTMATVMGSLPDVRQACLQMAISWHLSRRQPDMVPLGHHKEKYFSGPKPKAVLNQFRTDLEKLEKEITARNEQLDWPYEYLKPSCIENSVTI
#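 Purified human 12hLO at 150 nM in 25 mM Hepes, 0.01% Triton X-100, pH 7.0, preincubated 15 min at room temperature with compound. Reaction started with 40 uM arachidonic acid, 30 min at room temperature. Hydroperoxide measured by Fe-xylenol orange, 573/405 nm absorbance ratio.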
# DT40 TDP1 no CPT = qHTS for Inhibitors of human tyrosyl-DNA phosphodiesterase 1 (TDP1): qHTS in cells in absence of CPT; DT40 Tdp1-/- hTDP1 cells, no CPT, ATP luminescence, 48 h; Potency, µM (doses to about 46.2 µM), for inactives: top-dose activity change, negative = growth inhibition, actives largely listed as inhibitors; 420,000 tested, 15% active; AID 686978, 2013; note: potency is the fitted concentration of half-maximal effect; nearly all actives have a fitted effect of over 55% in size
#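 Growth kinetics read by CellTiter-Glo luminescence after ≥48 hr at 37 °C. Cells: DT40 Tdp1-/- stably carrying human TDP1, 400 per well, compound exposure in the absence of CPT (DMSO vehicle).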
# * = called active by the depositor; ? = inconclusive; . = no result shown; [ ] = another dose, or the depositor's remark. Many of the other results were omitted from the sample, so hits are more common in it than they were. Unless noted, calls come from the whole dose curve; as a rule, active = well fitted curve in the direction sought with a large enough effect; inconclusive = small, poorly fitted or top-dose-only effect, or another doubt; inactive = no such curve, though single readings can be large; an effect the other way counts as inactive or inconclusive. Unless noted, % is set by controls: 0 for no effect and ±100 for the full control effect.
SMILES,HT1080 IDH1KD tx,DT40 TDP1 CPT,IL-1B inflam inh,HT1080NT lethal,12-LOX inh,DT40 TDP1 no CPT
COC(=O)c1cc(S(=O)(=O)Nc2cccc(-c3ccno3)c2)c[nH]1,-5%,12µM*,26,2%,1%,7.3µM*
CN(C)c1ccc(C(=O)/C=C/c2ccco2)cc1,21%,15µM*,-101*,18%,?,?
Cc1ccc(Oc2ccccc2NC(=O)Cc2nn(C)c(=O)c3ccccc23)cc1,.,.,.,.,-8%,.
COc1ccc(-n2ncc3c(NCCN4CCOCC4)ncnc32)cc1,9%,-6%,7,9%,.,-3%
COc1cccc(-c2ccc(=O)n(CC(=O)NCCc3ccc(OC)c(OC)c3)n2)c1,.,.,.,.,24%,.
O=C(Nc1sc2c(c1C(=O)NCCCO)CCCC2)c1ccccc1,-13%,-27%,-69*,-5%,?,-25%
CC(C)(C)CC(=O)OCC(=O)[C@@]12OC(C)(C)O[C@@H]1C[C@H]1[C@@H]3CCC4=CC(=O)C=C[C@]4(C)[C@@]3(F)[C@@H](O)C[C@@]12C,.,-23%,.,.,.,-13%
COc1cc(NC(=O)C2CC(c3c(F)cccc3Cl)=NO2)cc(OC)c1OC (stereo unspecified),-10%,?,-16,-8%,1%,10µM*
N#C/C(=C\c1cccc([N+](=O)[O-])c1)C(=O)NCc1cccnc1,7%,21µM*,13,6%,?,21µM*
COc1ccc(CCNC(=O)c2ccc3c(c2)N(Cc2ccc(F)cc2)CCS3)cc1OC,-5%,?,-2,0%,13%,15µM*
CCCc1ccc(OCc2ccc(C(=O)O)cc2)cc1,.,.,.,.,19%,.
CCC(Sc1ncnc2sc3c(c12)CCCC3)C(=O)OC(C)C (stereo unspecified),.,18µM*,.,.,-2%,?
OCC1CN(c2ncccn2)CC12CCN(Cc1cccc(Cl)c1F)CC2 (stereo unspecified),.,.,.,.,-1%,.
COc1cccc(C(=O)N2CCN(c3oc(-c4ccccc4)nc3C#N)CC2)c1,.,.,.,.,-10%,.
O=S(=O)(NCc1nnnn1-c1ccccc1)c1ccccc1,.,.,.,.,3%,.
N#CCN1CCNCC1,.,.,.,.,17%,.
Cc1[nH]n(-c2ccccc2)c(=O)c1N=Nc1c(O)cc(S(=O)(=O)N(C)C)c2ccccc12,9.2µM*,6.5µM*,120,?,-20%,6.5µM*
CCN1CCN(C(=O)c2ccc3c(c2)N(Cc2ccc(C)cc2)CCS3)CC1,-1%,21µM*,-15,-15%,-12%,23µM*
Cc1c(C(=O)Nc2ccc3c(c2)OCCO3)sc2nc(-c3ccccc3)cn12,?,8.2µM*,-92*,?,-5%,5.8µM*
O=C(Nc1cccc(Br)c1)N1CCC2(CC1)SCC(=O)N2Cc1ccco1,.,.,.,.,8%,.
CCc1nc2c(c(-c3ccc(Cl)cc3)n1)CN(S(=O)(=O)c1ccccc1)CC2,.,.,.,.,17%,.
O=C(/C=C/c1ccc(Cl)c([N+](=O)[O-])c1)Nc1cccc(NC(=O)c2ccco2)c1,?,?,-99*,?,19%,?
CN(CC(=O)Nc1ccccc1Br)C(=O)c1ccc(-c2ccc(Cl)cc2)o1,-25%,?,8,-13%,-1%,?
O=S1(=O)c2ccccc2OC(COCc2ccccc2)CN1C1CC1 (stereo unspecified),-4%,18µM*,18,-6%,15%,18µM*
